# “And” between values parts separate entries of the source, which are not always exact repeats. Identical values can stand only once. Unmarked numbers belong to inactive results. Results filed as inconclusive are left out. Where a call stands in place of a potency, no number is given. The source made the active and inactive calls. Unless noted, the call rests on the fitted dose curve; in most records, active means well fitted curve in the direction sought with a large enough effect; inconclusive means small, poorly fitted or top-dose-only effect, or another doubt; inactive means no such curve, though single readings can be large; an effect the other way counts as inactive or inconclusive.
# Key:
# [1] = target: Lysosomal acid glucosylceramidase (Homo sapiens) (UniProt P04062); test: Glucocerebrosidase-p2 (AID 348; in the data active means potency below about 10 µM; further: potency means the concentration at half of the fitted maximal effect); conditions: purified GBA, blue fluorogenic substrate, 40 min
# Sequence of Lysosomal acid glucosylceramidase (Homo sapiens) (P04062 whole entry, looked up): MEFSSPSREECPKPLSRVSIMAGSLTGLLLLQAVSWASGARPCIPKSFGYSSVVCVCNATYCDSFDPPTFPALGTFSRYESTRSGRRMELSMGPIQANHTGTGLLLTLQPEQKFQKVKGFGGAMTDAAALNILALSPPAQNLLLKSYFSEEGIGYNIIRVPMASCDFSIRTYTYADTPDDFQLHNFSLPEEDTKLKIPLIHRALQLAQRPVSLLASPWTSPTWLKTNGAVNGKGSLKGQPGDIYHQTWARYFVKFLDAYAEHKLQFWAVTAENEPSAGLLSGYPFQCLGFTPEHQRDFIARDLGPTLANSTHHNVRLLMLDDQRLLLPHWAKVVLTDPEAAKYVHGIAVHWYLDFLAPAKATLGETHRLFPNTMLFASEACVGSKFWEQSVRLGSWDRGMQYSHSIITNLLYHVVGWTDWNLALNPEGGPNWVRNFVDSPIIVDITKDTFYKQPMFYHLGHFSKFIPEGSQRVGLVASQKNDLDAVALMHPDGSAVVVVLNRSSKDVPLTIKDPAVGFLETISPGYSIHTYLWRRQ
# Outline: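 Compounds titrated from 0.6 nM upwards against 0.2 nM enzyme in pH 5.9 citric acid/KH2PO4, taurocholate, tween-20; blue fluorogenic substrate 80 uM, 40 min room temperature, stopped and read Ex 365/Em 440 for AC50.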
# [2] = AP1 Signaling Pathway (AID 357; active means well fitted curve in either direction with a large enough effect, not every such curve was filed as active); conditions: ME-180 AP-1-bla reporter, EGF-induced, beta-lactamase ratio, 5 h; series mostly up to 17.2 µM
# Outline: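 ME-180 cells with beta-lactamase reporter under AP-1 response element, stimulated with EC50 EGF; compounds tested in titration series, 5 h at 37 °C. CCF4 substrate added 2.5 h at room temperature; 460/530 nm emission ratio gave %activity and AC50.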
# [3] = target: Cytochrome P450 1A2 (Homo sapiens) (UniProt P05177); test: p450-cyp1a2 (AID 410; calls by dose curve; further: potency means the concentration at half of the fitted maximal effect); conditions: recombinant CYP1A2, luciferin-ME demethylation, luminescence; series mostly up to 25.6 µM
# Sequence of Cytochrome P450 1A2 (Homo sapiens) (P05177 whole entry, looked up): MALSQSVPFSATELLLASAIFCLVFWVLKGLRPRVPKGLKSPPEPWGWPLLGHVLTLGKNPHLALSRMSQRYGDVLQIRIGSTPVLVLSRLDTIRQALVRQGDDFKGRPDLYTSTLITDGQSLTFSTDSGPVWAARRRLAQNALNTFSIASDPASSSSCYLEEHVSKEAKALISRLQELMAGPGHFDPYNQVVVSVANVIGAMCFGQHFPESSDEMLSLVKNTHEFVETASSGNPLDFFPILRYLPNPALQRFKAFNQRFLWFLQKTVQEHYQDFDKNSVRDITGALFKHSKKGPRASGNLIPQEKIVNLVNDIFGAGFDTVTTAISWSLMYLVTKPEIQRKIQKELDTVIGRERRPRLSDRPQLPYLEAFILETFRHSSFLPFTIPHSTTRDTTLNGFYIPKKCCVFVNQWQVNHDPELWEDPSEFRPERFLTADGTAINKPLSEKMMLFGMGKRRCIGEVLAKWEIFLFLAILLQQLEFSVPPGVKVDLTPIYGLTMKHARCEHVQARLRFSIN
# Outline: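 Inhibition was calculated relative to 57 uM furafylline (full inhibition). The reaction used human CYP1A2 at 20nM with Luciferin-ME at its Km, 100uM, driven by an NADPH-regenerating system for 60 min at room temperature.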
# [4] = Stat Signaling Pathway (AID 446; active means well fitted curve in either direction with a large enough effect, not every such curve was filed as active;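 further: ME-180 cervical cancer cells given 40 pM IL-6 alongside compound; SIE-controlled beta-lactamase reporter measured as 460/530 nm FRET emission ratio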); conditions: ME-180 SIE beta-lactamase reporter, IL-6 stimulated, 5 h; series mostly up to 17.2 µM
# Outline: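 ME-180 cells carrying a SIE-driven beta-lactamase reporter are stimulated with 40 pM IL-6 for 5 h at 37C in the presence of compound. The 460/530 nm FRET substrate ratio is read after 2.5 h at RT. Data are normalised to 300 pM IL-6 and to 125 nM JAK inhibitor controls.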
# [5] = target: Glucocorticoid receptor (Homo sapiens) (UniProt P04150); test: GR-EFC Redistribution (AID 451; calls by dose curve; further: potency means the concentration at half of the fitted maximal effect); conditions: CHO-K1 GR-EFC translocation, beta-gal luminescence, 2 h
# Sequence of Glucocorticoid receptor (Homo sapiens) (P04150 whole entry, looked up, the tested form may be a part): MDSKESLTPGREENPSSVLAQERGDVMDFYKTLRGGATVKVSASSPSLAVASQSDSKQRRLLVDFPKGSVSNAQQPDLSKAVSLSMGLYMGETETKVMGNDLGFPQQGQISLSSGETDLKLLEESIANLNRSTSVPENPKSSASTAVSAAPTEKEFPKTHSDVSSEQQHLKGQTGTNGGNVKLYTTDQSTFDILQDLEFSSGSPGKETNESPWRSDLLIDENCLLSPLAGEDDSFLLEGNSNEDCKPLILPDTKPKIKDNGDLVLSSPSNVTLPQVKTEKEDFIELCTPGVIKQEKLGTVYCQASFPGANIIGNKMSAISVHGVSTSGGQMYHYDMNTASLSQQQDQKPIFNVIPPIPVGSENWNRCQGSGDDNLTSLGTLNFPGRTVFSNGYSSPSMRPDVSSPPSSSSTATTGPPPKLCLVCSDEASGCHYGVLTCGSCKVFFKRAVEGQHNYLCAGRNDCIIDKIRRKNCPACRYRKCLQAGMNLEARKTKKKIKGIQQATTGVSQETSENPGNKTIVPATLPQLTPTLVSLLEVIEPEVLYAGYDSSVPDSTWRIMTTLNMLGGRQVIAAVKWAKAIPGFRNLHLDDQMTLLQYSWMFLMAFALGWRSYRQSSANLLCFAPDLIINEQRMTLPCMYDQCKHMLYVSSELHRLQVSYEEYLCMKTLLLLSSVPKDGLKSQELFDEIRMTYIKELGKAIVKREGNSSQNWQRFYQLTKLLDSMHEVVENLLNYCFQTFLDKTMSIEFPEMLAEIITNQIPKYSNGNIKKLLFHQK
# Outline: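 CHO-K1 cells stably expressing nuclear-localized β-gal enzyme acceptor and GR fused C-terminally to the enzyme donor fragment; ligand-driven nuclear translocation restores β-gal by complementation. Compounds titrated up to 46 uM final, 2 h at 37 °C; luminescence read.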
# [6] = target: Cytochrome P450 3A4 (Homo sapiens) (UniProt P08684); test: qHTS Assay for Activators of Cytochrome P450 3A4 (AID 885); conditions: recombinant CYP3A4, Luciferin-PPXE luminescence, 60 min; series mostly up to 57.1 µM; further: nearly all actives have a fitted effect of over 65% in size
# Sequence of Cytochrome P450 3A4 (Homo sapiens) (P08684 whole entry, looked up): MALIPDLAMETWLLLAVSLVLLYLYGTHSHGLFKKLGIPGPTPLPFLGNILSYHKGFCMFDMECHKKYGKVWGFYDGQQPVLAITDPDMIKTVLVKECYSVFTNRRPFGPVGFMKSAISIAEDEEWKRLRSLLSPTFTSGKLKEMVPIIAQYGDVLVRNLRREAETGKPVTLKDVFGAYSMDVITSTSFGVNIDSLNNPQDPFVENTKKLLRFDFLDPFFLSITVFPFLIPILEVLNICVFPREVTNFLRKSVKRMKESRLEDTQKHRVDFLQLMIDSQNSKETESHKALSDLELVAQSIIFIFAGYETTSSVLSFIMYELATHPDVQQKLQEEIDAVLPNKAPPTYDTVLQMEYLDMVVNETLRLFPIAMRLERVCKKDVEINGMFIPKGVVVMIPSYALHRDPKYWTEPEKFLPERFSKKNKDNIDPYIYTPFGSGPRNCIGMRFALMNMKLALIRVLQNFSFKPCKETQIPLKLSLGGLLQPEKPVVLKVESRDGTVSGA
# Outline: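 Human CYP3A4 (20 nM) with Luciferin-PPXE at 25 uM (its KM) in 200 mM KPO4; 10 min compound preincubation, then NADPH regeneration and 60 min reaction at RT. Luciferin read by luminescence; normalized to 57 uM ketoconazole full inhibition.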
# [7] = target: Bile acid receptor (Homo sapiens) (UniProt Q96RI1); test: qHTS assay for small molecule agonists of farnesoid X receptor signaling (AID 588527; calls by dose curve); conditions: HEK293T FXR-UAS-bla, beta-lactamase ratio, 16 h; stronger effect = higher value
# Sequence of Bile acid receptor (Homo sapiens) (Q96RI1 whole entry, looked up): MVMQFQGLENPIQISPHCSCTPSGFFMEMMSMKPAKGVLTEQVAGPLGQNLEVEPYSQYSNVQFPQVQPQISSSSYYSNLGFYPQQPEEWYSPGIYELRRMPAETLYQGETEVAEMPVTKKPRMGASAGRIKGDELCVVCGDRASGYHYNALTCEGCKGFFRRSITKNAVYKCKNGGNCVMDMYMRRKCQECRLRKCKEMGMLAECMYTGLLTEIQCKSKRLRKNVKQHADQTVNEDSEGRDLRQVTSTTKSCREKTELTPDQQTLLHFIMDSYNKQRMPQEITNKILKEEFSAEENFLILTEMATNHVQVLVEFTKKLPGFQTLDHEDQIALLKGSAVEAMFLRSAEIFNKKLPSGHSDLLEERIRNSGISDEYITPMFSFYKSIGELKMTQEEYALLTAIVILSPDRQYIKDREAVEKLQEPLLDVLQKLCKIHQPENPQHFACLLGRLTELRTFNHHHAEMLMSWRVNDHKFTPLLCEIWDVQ
# Outline: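 FXR-UAS-bla HEK293T cells (10% dialyzed FBS) preincubated 5-7 h at 37 C, then compounds at up to 92 uM for 16 h at 37 C. CCF4 beta-lactamase read-out after 2 h RT. Normalized to chenodeoxycholic acid (100 uM) and DMSO; Hill fit gave EC50 and efficacy.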
# [8] = MultiTox-Fluor Cytotoxicity Assay - LYMP1-001 - Live Cells (AID 947); conditions: LYMP1-001 lymphoblastoid cells, live-cell protease fluorescence viability; series mostly up to 92.2 µM
# [9] = target: Glucocorticoid receptor (Homo sapiens) (UniProt P04150); test: qHTS assay for small molecule antagonists of glucocorticoid receptor signaling (AID 588533; active means well fitted inhibition curve with a large enough effect in the signal ratio, with a control signal flat, not every such curve was filed as active; the % refers to the signal ratio;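 further: cells stimulated with 2 nM dexamethasone as agonist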); conditions: HeLa MMTV-bla, GRE beta-lactamase ratio, antagonist mode, 18 h; series mostly up to 76.8 µM
# Outline: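 Antagonist-mode qHTS: compound titrations added to GRE-bla HeLa cells, then dexamethasone 2 nM final; 18 h, 37 C. CCF4 FRET fluorescence normalized to dexamethasone and DMSO; IC50 from Hill fit.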
# [10] = target: Androgen receptor (Homo sapiens) (UniProt P10275); test: qHTS assay for small molecule agonists of androgen receptor signaling (AID 588515; active means well fitted curve in the direction sought with a large enough effect in the signal ratio, with a control signal flat; the % refers to the signal ratio); conditions: AR-UAS-bla HEK293, beta-lactamase ratio, agonist 16 h; stronger effect = higher value
# Sequence of Androgen receptor (Homo sapiens) (P10275 whole entry, looked up): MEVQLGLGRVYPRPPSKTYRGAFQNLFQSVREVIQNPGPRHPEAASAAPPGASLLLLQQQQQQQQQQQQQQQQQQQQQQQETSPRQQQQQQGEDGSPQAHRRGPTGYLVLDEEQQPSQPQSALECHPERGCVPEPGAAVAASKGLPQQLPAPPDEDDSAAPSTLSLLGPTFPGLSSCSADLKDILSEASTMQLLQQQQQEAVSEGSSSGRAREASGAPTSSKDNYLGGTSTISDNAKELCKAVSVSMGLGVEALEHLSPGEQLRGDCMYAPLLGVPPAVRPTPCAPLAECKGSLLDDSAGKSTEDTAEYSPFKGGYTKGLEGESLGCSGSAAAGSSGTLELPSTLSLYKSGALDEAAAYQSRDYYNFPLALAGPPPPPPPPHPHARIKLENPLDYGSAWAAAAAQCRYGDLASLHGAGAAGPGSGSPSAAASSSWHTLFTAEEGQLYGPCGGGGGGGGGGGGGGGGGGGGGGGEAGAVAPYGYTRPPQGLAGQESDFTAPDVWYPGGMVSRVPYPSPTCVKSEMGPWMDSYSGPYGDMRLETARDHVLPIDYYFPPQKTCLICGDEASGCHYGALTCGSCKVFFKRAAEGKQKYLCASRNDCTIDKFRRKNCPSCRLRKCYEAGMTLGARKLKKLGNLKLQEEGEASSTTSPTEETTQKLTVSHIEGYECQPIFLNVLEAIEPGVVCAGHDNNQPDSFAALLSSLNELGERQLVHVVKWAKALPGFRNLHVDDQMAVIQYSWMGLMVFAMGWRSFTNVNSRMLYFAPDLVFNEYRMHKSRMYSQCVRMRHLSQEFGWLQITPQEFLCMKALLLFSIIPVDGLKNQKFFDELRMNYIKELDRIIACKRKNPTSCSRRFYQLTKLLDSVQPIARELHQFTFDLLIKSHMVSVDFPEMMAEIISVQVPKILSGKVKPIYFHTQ
# Outline: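 EC50 and efficacy came from Hill fits of titrations (up to 92 uM) normalized to 30 nM R1881 as 100% and DMSO as 0%. Compound exposure was 16 h at 37 C on AR-UAS-bla HEK293 cells, with a 405/460/530 nm CCF4 fluorescence read.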
# [11] = target: Androgen receptor (Homo sapiens) (UniProt P10275); test: qHTS assay for small molecule antagonists of androgen receptor signaling (AID 588516; active means well fitted curve in the direction sought with a large enough effect in the signal ratio, with a control signal flat, not every such curve was filed as active; the % refers to the signal ratio); conditions: AR-UAS-bla HEK293, beta-lactamase ratio, antagonist mode, 16 h; series mostly up to 76.8 µM
# Outline: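 Cells were plated and incubated 5 h, compounds added in titration, then R1881 (10 nM final) as agonist. After 16 h at 37 C, CCF4 substrate was loaded for 2 h at room temperature and fluorescence measured.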
# [12] = Confirmation and Secondary Assay for Modulators of Hemoglobin Beta Chain Splicing at IVS2 654 locus (AID 910); conditions: HeLa EGFP-654 splicing reporter, GFP fluorescence, 48 h; series mostly up to 46.1 µM;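 further: per-well total GFP intensity by laser scanning cytometry after 2-day treatment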
# Outline: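 HeLa cells stably carrying EGFP interrupted by mutant beta-globin IVS2-654 intron (CMV-driven) were treated with compound for 2 days at 37C; corrected splicing was scored as total peak GFP intensity per well (488 nm excitation, 500-520 nm emission).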
# [13] = Confirmation and Secondary Assay for Modulators of Hemoglobin Beta Chain Splicing at IVS2 705 locus (AID 930); conditions: HeLa EGFP-705 splicing reporter, GFP fluorescence, 48 h; series mostly up to 46.1 µM;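 further: HeLa cells stably expressing the EGFP-705 splicing reporter; GFP fluorescence per well restored by corrected splicing of the IVS2-705 intron in EGFP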
# Outline: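 Splice-correction reporter: EGFP cDNA split by beta-globin intron 2 bearing the 705 mutation, stably in HeLa. Compound incubation 2 days, 37C; fluorescent objects 5-250 µm summed per well.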
# [14] = system: HIV-1 nucleocapsid protein NCp7 (binding to TG oligonucleotide); test: HIV Nucleocapsid (AID 346; call rule not given here;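 further: potency means the concentration at half of the fitted maximal effect; potency is for inhibitors that block NC binding and lower polarization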); conditions: HIV-1 NC / fluorescein-TGTGTGTG probe, fluorescence polarization
# Outline: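 Reagents dispensed (10 nM TG4xF, 100 nM HIV-1 NC), plates spun, compounds pin-transferred, then incubated 1 hr at room temperature before FP imaging. Buffer: Hepes pH 7.5, 250mM NaCl, 1uM ZnCl2, 100 uM TCEP, 5 mM 2-mercaptoethanol.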
# [15] = NFAT Signaling Pathway (AID 444; active means well fitted curve in either direction with a large enough effect, not every such curve was filed as active;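 further: carbachol stimulus at about its EC50 of 1 µM final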); conditions: Jurkat NFAT-bla M1, carbachol, beta-lactamase ratio, 5 h; at 7.69 µM (top of the series)
# Outline: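 Jurkat cells carrying an NFAT-driven β-lactamase reporter and co-transfected muscarinic M1 receptor were treated with compound plus carbachol (1 uM final, an EC50 level) for 5 h at 37 °C. CCF4 loading followed for 1 h at RT; 460/530 nm ratio gave %activity.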
# [16] = target: 3',5'-cyclic-AMP phosphodiesterase 4B (Homo sapiens) (UniProt Q07343); test: qHTS Assay for Inhibitors of PDE-IV (AID 607; active means well fitted activation curve with a large enough effect in the main read-out, with a control signal flat, not every such curve was filed as active); conditions: HEK293 ACTOne CNG channel cells, membrane potential fluorescence; series mostly up to 22.9 µM
# Sequence of 3',5'-cyclic-AMP phosphodiesterase 4B (Homo sapiens) (Q07343 whole entry, looked up): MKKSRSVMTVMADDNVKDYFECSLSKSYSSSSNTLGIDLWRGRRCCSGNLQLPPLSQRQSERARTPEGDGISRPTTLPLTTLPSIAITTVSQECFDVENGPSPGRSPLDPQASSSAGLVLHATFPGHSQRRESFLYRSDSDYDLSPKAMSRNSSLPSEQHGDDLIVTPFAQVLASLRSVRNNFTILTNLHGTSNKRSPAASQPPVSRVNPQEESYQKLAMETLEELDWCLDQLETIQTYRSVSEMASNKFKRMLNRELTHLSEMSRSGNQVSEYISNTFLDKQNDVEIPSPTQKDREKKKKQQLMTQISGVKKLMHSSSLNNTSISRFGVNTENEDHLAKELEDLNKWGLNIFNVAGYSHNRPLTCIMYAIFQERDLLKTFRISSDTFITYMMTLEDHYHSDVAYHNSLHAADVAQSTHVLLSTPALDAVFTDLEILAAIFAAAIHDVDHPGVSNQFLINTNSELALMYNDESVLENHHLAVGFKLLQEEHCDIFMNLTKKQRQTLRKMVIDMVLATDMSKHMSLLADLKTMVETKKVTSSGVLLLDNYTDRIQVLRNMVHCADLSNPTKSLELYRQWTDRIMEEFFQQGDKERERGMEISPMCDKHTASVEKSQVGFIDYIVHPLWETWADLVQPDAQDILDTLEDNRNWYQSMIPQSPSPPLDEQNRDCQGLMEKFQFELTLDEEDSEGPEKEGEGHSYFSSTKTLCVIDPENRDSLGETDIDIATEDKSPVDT
# Outline: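 HEK293 ACTOne cells with CNG channel (1000/well), endogenous PDE4; membrane potential dye, compounds up to 22.9 uM final. Fluorescence Ex 535/Em 590; RO 20-1724 (100 uM final) as reference.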
# [17] = target: Cytochrome P450 2C9 (Homo sapiens) (UniProt P11712); test: qHTS Assay for Inhibitors and Substrates of Cytochrome P450 2C9 (AID 883); conditions: recombinant CYP2C9, luciferin-H luminescence, 60 min; series mostly up to 57.1 µM; further: potency means the concentration at half of the fitted maximal effect; nearly all actives have a fitted effect of over 60% in size
# Sequence of Cytochrome P450 2C9 (Homo sapiens) (P11712 whole entry, looked up): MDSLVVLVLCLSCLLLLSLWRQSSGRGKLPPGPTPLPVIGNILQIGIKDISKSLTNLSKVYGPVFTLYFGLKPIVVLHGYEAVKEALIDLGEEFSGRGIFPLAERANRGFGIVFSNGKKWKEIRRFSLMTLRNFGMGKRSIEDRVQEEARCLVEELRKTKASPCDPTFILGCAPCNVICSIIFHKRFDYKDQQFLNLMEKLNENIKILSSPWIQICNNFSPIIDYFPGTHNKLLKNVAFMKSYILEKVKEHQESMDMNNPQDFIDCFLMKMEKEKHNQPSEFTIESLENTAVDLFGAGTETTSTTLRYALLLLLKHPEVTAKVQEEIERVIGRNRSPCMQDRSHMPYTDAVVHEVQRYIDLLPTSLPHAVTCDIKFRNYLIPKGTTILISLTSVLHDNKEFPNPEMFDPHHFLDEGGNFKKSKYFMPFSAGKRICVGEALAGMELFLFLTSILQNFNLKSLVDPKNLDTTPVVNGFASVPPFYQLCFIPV
# Outline: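 A luminogenic readout tracked human CYP2C9 (10nM) converting deoxyluciferin (100uM, at KM) in 25mM KPO4 during 60 min at 37C with regenerated NADPH. Values normalized to 57uM sulphaphenazole as complete inhibition.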
smiles,measurement,setting,value
O=C(Nc1cccc(F)c1)N1CCCC2(CCN(C(=O)Oc3ccccc3)CC2)C1,Potency,[1],> 11.4 µM
same,outcome,[2],inactive
same,Potency,[3],10 µM (active)
same,outcome,[4],inactive
same,Potency,[5],> 46 µM
same,Potency,[6],inactive
C[N+](C)(C)Cc1ccccc1,activation,[7],-0.315% and 0.14%
Cc1cccc(C#N)c1,Potency,[8],inactive
same,Potency,[9],inactive
O=NN(CCO)CCO,activation,[10],14%
same,Potency,[11],inactive
same,activation,[7],3.77%
same,Potency,[9],inactive
CCOP(=S)(OCC)Oc1ccc([N+](=O)[O-])cc1,Potency,[6],inactive
Nc1c(Cl)c(Cl)nc(C(=O)O)c1Cl,Potency,[8],inactive
C=CC(C)(CCC=C(C)C)OC(C)=O (configuration not stated),activation,[7],-2.23%
COc1cc2occc2c2oc(=O)ccc12,Potency,[6],inactive
same,Potency,[12],inactive
same,Potency,[13],inactive
Brc1ccc(Oc2cc(Br)c(Br)cc2Br)c(Br)c1,Potency,[8],inactive
COc1ccc(NC(=O)N2CC3(CCN(C(=O)Oc4ccccc4)CC3)C2)cc1,Potency,[14],> 20 µM
same,Potency,[1],> 11.4 µM
same,outcome,[2],inactive
same,"activity change, negative = inhibition",[15],3.27%
same,outcome,[4],inactive
same,Potency,[5],> 46 µM
same,Potency,[16],inactive
C=CC(C)=O,activation,[7],-1.53%
CC(C)(C)OO,Potency,[8],inactive
same,activation,[10],-8.84%
same,Potency,[11],inactive
CCCCCCCCCCCCCC(=O)O,activation,[7],0.574%
Clc1nc(Cl)nc(Cl)n1,Potency,[8],inactive
O=C(Oc1ccccc1)N1CCC2(CC1)CN(Cc1ccncc1)C2,Potency,[14],> 20 µM
same,Potency,[1],> 11.4 µM
same,outcome,[2],inactive
same,Potency,[3],10 µM (active)
same,outcome,[4],inactive
same,Potency,[5],> 46 µM
same,Potency,[16],inactive
same,Potency,[17],3.16 µM (active)
same,Potency,[6],inactive

# From PubChem BioAssay (NCATS)
